Data: PubChem BioAssay (Tox21)
Inconclusive results are not listed. Activity calls are given as the source filed them. Unless noted, calls follow the shape of the dose curve; as a rule, active = well fitted curve in the direction sought with a large enough effect in the repeat runs; inconclusive = weak or mixed curves; inactive = no such curve, though single readings can be large; an effect the other way counts as inactive or inconclusive.

Experiments:
[1] = qHTS assay to identify small molecule agonists of the peroxisome proliferator-activated receptor delta (PPARd) signaling pathway - cell viability counter screen (AID 743211); also: nearly all actives have a fitted effect of over 55% in size
Outline: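 PPARd-bla HEK293H cells (UAS-beta-lactamase reporter) were treated with compounds for 17 h at 37 C. Viability was then read in the same wells by CellTiter-Glo luminescence after 30 min at room temperature.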

[2] = molecular target: Peroxisome proliferator-activated receptor delta (Homo sapiens) (UniProt Q03181); assay: qHTS assay to identify small molecule agonists of the peroxisome proliferator-activated receptor delta (PPARd) signaling pathway (AID 743212; calls by dose curve)
Chain of Peroxisome proliferator-activated receptor delta (Homo sapiens) (Q03181 whole entry, looked up): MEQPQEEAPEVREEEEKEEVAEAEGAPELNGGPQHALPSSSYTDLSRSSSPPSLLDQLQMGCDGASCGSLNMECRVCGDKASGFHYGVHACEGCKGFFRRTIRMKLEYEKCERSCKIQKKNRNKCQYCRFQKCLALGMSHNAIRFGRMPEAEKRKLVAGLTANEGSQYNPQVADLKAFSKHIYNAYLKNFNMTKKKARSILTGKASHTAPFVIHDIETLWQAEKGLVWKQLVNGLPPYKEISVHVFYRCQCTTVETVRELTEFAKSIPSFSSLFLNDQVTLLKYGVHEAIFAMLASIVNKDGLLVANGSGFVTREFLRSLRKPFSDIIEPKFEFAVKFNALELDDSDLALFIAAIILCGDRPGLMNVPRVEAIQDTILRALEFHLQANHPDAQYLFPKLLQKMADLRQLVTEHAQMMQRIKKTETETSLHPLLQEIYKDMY
Outline: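 Cells expressing a UAS-driven beta-lactamase reporter (PPARd-bla HEK293H) were given test compounds after a 5 h settle and kept at 37 C. Reporter activity was then measured as FRET fluorescence using LiveBLAzer B/G substrate.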

[3] = qHTS assay to identify small molecule antagonists of the peroxisome proliferator-activated receptor delta (PPARd) signaling pathway - cell viability counter screen (AID 743213); also: nearly all actives have a fitted effect of over 50% in size
Outline: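 HEK293H cells with the PPARd UAS-bla reporter, co-treated 17 h at 37 C with compounds and L165041 (300 nM final), were lysed with CellTiter-Glo. Luminescence indicated viable cell content.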

[4] = molecular target: Peroxisome proliferator-activated receptor delta (Homo sapiens) (UniProt Q03181); assay: qHTS assay to identify small molecule antagonists of the peroxisome proliferator-activated receptor delta (PPARd) signaling pathway (AID 743215; active = well fitted inhibition curve with a large enough effect in the signal ratio in the repeat runs, not every such curve was filed as active; the % refers to the signal ratio;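 also: cells stimulated with agonist L165041 at 300 nM final during compound exposure; series mostly up to about 62 µM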)
Outline: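 Fluorescence from cleaved LiveBLAzer B/G FRET substrate (2 h, room temperature) reports PPARd-driven beta-lactamase in HEK293H UAS-bla cells. Cells had been treated 17 h at 37 C with compound plus 300 nM final L165041.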

[5] = qHTS assay to identify small molecule agonists of the farnesoid-X-receptor (FXR) signaling pathway - cell viability counter screen (AID 743218); also: nearly all actives have a fitted effect of over 45% in size
Outline: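 Readout: CellTiter-Glo luminescence, 30 min RT, multiplexed after the FXR-bla FRET reading. HEK 293T FXR-UAS-bla cells received compound 5 h post-plating and were incubated 16 h at 37 C.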

[6] = molecular target: Bile acid receptor (Homo sapiens) (UniProt Q96RI1); assay: qHTS assay to identify small molecule agonists of the farnesoid-X-receptor (FXR) signaling pathway (AID 743220; active = well fitted activation curve with a large enough effect in the signal ratio in the repeat runs, not every such curve was filed as active; the % refers to the signal ratio)
Chain of Bile acid receptor (Homo sapiens) (Q96RI1 whole entry, looked up): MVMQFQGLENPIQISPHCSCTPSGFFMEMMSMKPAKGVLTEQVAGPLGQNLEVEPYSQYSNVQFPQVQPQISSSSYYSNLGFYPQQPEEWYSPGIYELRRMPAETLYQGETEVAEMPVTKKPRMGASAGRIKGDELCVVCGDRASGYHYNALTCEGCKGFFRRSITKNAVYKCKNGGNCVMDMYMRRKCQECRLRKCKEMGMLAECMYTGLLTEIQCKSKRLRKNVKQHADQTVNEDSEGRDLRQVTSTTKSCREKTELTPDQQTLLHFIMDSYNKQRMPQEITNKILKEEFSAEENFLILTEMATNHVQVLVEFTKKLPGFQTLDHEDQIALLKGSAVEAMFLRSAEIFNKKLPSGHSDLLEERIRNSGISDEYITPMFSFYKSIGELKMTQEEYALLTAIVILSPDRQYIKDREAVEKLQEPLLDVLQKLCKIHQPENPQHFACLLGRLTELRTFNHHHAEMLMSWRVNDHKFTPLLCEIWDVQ
Outline: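 FXR-UAS-bla HEK 293T cells carrying a UAS-driven beta-lactamase reporter were plated for 5 h at 37C/5% CO2, then exposed to DMSO-dissolved Tox21 10K compounds for 16 h at 37C. A LiveBLAzer B/G FRET substrate was loaded for 2 h at room temperature before fluorescence reading.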

[7] = qHTS assay to identify small molecule antagonists of the farnesoid-X-receptor (FXR) signaling pathway - cell viability counter screen (AID 743221; active = well fitted cell-killing curve with a large enough effect in the repeat runs, not every such curve was filed as active; also: nearly all actives have a fitted effect of over 50% in size)
Outline: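 FXR-UAS-bla HEK 293T cells were treated with test compounds plus chenodeoxycholic acid (50 uM final) for 16 h at 37 C. Cell viability in the same wells was then read as CellTiter-Glo luminescence after 30 min at room temperature.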

[8] = molecular target: Vitamin D3 receptor (Homo sapiens) (UniProt P11473); assay: qHTS assay to identify small molecule agonists of the vitamin D receptor (VDR) signaling pathway (AID 743222; calls by dose curve)
Chain of Vitamin D3 receptor (Homo sapiens) (P11473 whole entry, looked up): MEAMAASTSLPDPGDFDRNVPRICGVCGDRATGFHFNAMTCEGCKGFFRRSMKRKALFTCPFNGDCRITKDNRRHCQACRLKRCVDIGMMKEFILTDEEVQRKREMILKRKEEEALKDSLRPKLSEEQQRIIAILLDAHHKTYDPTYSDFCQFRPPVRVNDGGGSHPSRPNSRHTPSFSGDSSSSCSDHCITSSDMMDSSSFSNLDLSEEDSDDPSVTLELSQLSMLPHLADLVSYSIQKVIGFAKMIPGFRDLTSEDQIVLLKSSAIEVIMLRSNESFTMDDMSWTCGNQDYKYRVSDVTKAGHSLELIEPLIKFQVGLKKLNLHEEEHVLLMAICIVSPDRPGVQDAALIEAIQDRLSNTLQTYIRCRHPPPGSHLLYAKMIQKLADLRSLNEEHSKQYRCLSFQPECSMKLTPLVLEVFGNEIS
Outline: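 Following 4 h attachment at 37C, VDR-bla cells (2,000 per well) received DMSO-dissolved compounds or controls. After 16 h incubation, LiveBLAzer B/G FRET substrate was added and fluorescence read 2 h later at room temperature.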

[9] = molecular target: Vitamin D3 receptor (Homo sapiens) (UniProt P11473); assay: qHTS assay to identify small molecule antagonists of the vitamin D receptor (VDR) signaling pathway (AID 743223; active = well fitted inhibition curve with a large enough effect in the signal ratio in the repeat runs, not every such curve was filed as active; the % refers to the signal ratio)
Outline: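 VDR-bla cells were plated, incubated 4 h at 37C, then given compound and 1alpha,25-dihydroxyvitamin D3 (3 nM final). After 16 h at 37C, LiveBLAzer B/G FRET substrate was added for 2 h at room temperature and fluorescence read.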

[10] = qHTS assay to identify small molecule agonists of the vitamin D receptor (VDR) signaling pathway - cell viability counter screen (AID 743224); also: series mostly up to about 63 µM; nearly all actives have a fitted effect of over 50% in size
Outline: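 In parallel with the bla FRET readout, cytotoxicity toward VDR-bla cells after 16 h compound exposure was assessed by CellTiter-Glo, with luminescence recorded after a 30 min room-temperature incubation.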

[11] = qHTS assay to identify small molecule antagonists of the vitamin D receptor (VDR) signaling pathway - cell viability counter screen (AID 743225); also: nearly all actives have a fitted effect of over 50% in size
Outline: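 VDR-bla HEK 293T cells, 4 h pre-incubation at 37C, then compound plus 1-alpha,25-dihydroxyvitamin D3 (3 nM final) for 16 h. After the beta-lactamase FRET read, CellTiter-Glo was added to the same wells; luminescence after 30 min at room temperature.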

[12] = qHTS assay to identify small molecule agonists of the NFkB signaling pathway (AID 1159509; active = well fitted curve in the direction sought with a large enough effect in the signal ratio in the repeat runs, not every such curve was filed as active; the % refers to the signal ratio; also: series mostly up to about 61 µM)
Outline: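 Pathway activation was measured in ME-180 cells stably expressing beta-lactamase under NF-kB response element control. Substrate cleavage was read as the 460/530 nm emission shift after 5 hr compound incubation.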

[13] = qHTS assay to identify small molecule agonists of the NFkB signaling pathway - cell viability counter screen (AID 1159515; calls by dose curve; also: series mostly up to about 61 µM; nearly all actives have a fitted effect of over 55% in size)
Outline: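 Plate 2,000 NFkB-bla ME-180 cells/well; incubate overnight. Add compounds, 5 hr at 37 C. Add FRET substrate, 1.5 hr RT. Add CellTiter-Glo, 30 min RT; read luminescence.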

[14] = qHTS assay to identify small molecule agonists of the endoplasmic reticulum stress response signaling pathway (AID 1159516; active = well fitted activation curve with a large enough effect in the signal ratio in the repeat runs, not every such curve was filed as active; the % refers to the signal ratio)
Outline: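 Beta-lactamase expression from the ER stress response element in HeLa reporter cells is quantified with the LiveBLAzer B/G FRET substrate, read at 405 nm excitation after 2 hr at room temperature, following 5 hr compound treatment at 37 C.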

[15] = qHTS assay to identify small molecule agonists of the endoplasmic reticulum stress response signaling pathway - cell viability counter screen (AID 1159517; calls by dose curve)
Outline: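 Cpd-treated ESRE-bla HeLa (5 hr, 37 C) → LiveBLAzer 2 hr RT → CellTiter-Glo 30 min RT → luminescence.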

[16] = qHTS assay to identify small molecule antagonists of the retinoid-related orphan receptor gamma (ROR-gamma) signaling pathway - cell viability counter screen (AID 1159520); also: nearly all actives have a fitted effect of over 50% in size
Outline: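 Tet-on ROR gamma CHO cells (1,000/well) were plated 4 hr, given compounds in DMSO for 2 hr at 37 C, then induced with 1 uM final doxycycline for 16 hr. Viability was read as ATP by CellTiter-Glo luminescence after 30 min.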

[17] = molecular target: Nuclear receptor ROR-gamma (Homo sapiens) (UniProt P51449); assay: qHTS assay to identify small molecule antagonists of the retinoid-related orphan receptor gamma (ROR-gamma) signaling pathway (AID 1159521)
Outline: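 Tet-on RORγ CHO cells carrying a ROR response element–luciferase reporter were pretreated with compounds for 2 h, then induced with 1 uM (final) doxycycline hyclate for 16 h at 37 C. Antagonism was read as decreased ONE-Glo luminescence.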

[18] = qHTS assay to identify small molecule agonists of the AP-1 signaling pathway - cell viability counter screen (AID 1159525; calls by dose curve; also: nearly all actives have a fitted effect of over 55% in size)
Outline: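 Each titration point was normalised to DMSO and tetra n-octyl ammonium bromide controls. The read was Cell Titer Glo luminescence after 30 min at RT, following 5 h compound exposure of ME-180 AP-1-bla cells at 37 °C.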

[19] = qHTS assay to identify small molecule agonists of the AP-1 signaling pathway (AID 1159526; calls by dose curve)
[20] = molecular target: Bile acid receptor (Homo sapiens) (UniProt Q96RI1); assay: qHTS assay to identify small molecule antagonists of the farnesoid-X-receptor (FXR) signaling pathway (AID 743217; active = well fitted inhibition curve with a large enough effect in the signal ratio in the repeat runs, not every such curve was filed as active; the % refers to the signal ratio)
Outline: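 FRET fluorescence after 2 h room-temperature LiveBLAzer loading gives the readout. Prior step: FXR-bla HEK 293T cells, seeded and incubated 5 h, received test compounds plus 50 uM final CDCA for 16 h at 37 °C.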

Measured: Potency

Nc1ccc2cc(S(=O)(=O)O)ccc2c1
not listed: [20]
inactive: all other assays above

Cc1ccc(Nc2ccc(O)c3c2C(=O)c2ccccc2C3=O)cc1
inactive: all assays above

CC(C)(O)Cc1ccccc1
not listed: [5] | [6] | [9] | [20]
inactive: all other assays above

CN1[C@@H]2CC[C@H]1CC(NC(=O)n1c(=O)[nH]c3ccccc31)C2 (stereo partly drawn)
not listed: [5] | [20]
inactive: all other assays above

COCCOC(=O)CC#N
not listed: [6] | [9] | [20]
inactive: all other assays above

O=[N+]([O-])c1ccc(CCO)cc1
not listed: [7]
inactive: all other assays above

C1COCCO1
not listed: [20]
inactive: all other assays above

C=C[Si](OC)(OC)OC
not listed: [6] | [20]
inactive: all other assays above

COC(=O)CCCC(=O)O
not listed: [5] | [6] | [8] | [9] | [20]
inactive: all other assays above

CC(C)[N+](C)(C)CC(O)COc1cccc2ccccc12 (stereo not drawn)
not listed: [5] | [6] | [8] | [9] | [20]
inactive: all other assays above

CCC(C(=O)NC(N)=O)c1ccccc1 (stereo not drawn)
not listed: [4] | [5] | [8] | [9] | [11]
inactive: all other assays above

CCC(=O)/C=C/c1ccc(OC)cc1
not listed: [4] | [7] | [20]
inactive: all other assays above

COC(=O)c1ccc(C(=O)OC)c(C(=O)OC)c1
not listed: [5] | [6] | [8] | [9] | [18] | [20]
inactive: all other assays above

CCN1CCN(c2cc3c(cc2F)c(=O)c(C(=O)O)cn3C2CC2)CC1
not listed: [1] | [2] | [4] | [5] | [6] | [20]
inactive: all other assays above

COC[C@H](c1ccc(C(F)(F)F)cc1)N1CCN(C2(C)CCN(C(=O)c3c(C)ncnc3C)CC2)C[C@H]1C
not listed: [1] | [6] | [9] | [20]
inactive: all other assays above

OCCN1C[C@H](O)[C@@H](O)[C@H](O)[C@H]1CO
not listed: [5] | [8] | [9] | [18]
inactive: all other assays above
